Measured values as given in PubChem BioAssay AID1347418 (Sanford-Burnham Center for Chemical Genomics, 2020).
Screen size: about 1,300 compounds; about 750 (58%) were called active. Some of the results follow. Values without a mark were called inactive.

These molecules were tested against Sulfhydryl oxidase 1 (Homo sapiens) (UniProt O00391) (assay: QSOX1 enzyme inhibitors, primary screen, biochemical, ROS-Glo H2O2 luminescence, HTS (AID 1347418)). Settings: recombinant QSOX1, ROS-Glo H2O2 luminescence; at 12.5 µM; stronger effect = higher value; active = any value above zero.
Sequence of Sulfhydryl oxidase 1 (Homo sapiens) (O00391 whole entry, looked up): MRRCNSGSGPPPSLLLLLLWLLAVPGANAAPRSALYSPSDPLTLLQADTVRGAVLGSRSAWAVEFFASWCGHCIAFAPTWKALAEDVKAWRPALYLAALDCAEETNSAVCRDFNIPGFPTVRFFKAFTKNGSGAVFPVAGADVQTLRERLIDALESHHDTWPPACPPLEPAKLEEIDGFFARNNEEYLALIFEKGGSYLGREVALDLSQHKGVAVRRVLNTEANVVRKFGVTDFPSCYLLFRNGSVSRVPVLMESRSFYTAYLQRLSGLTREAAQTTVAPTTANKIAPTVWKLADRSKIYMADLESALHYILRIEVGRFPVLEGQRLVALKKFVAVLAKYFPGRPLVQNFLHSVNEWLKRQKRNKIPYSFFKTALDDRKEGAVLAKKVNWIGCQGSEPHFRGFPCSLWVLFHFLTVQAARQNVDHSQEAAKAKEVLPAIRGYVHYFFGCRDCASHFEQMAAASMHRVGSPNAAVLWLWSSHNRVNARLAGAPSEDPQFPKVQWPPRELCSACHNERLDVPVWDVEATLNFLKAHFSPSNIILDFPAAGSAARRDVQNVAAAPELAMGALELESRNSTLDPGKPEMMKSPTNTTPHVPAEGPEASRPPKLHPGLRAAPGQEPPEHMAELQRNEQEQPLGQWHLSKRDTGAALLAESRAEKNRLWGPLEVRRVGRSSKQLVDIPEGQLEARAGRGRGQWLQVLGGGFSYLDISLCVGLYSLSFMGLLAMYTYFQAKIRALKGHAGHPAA

| Structure (SMILES) | inhibition |
| --- | --- |
| Nc1nc(O)c2nc(Br)n(C3OC4COP(=O)(O)O[C@@H]4C3O)c2n1 (some centres undefined) | -4.7% |
| CN1CC(=O)N/C1=N\C(=O)Nc1cccc(Cl)c1 | -0.1% |
| COCc1nc2c([nH]1)c(=O)n(C)c(=O)n2CC(C)C | -1.5% |
| NC12CC3CC(CC(C3)C1)C2 | -0.1% |
| c1cnc2c(c1)ccc1cccnc12 | -2.1% |
| O=c1onc2cnc3ccccc3n12 | 1.7% (active) |
| CN(C)C/C=C(/c1ccc(Br)cc1)c1cccnc1 | 2.7% (active) |
| Cc1nc(N=Nc2ccc(C(=O)O)cc2)c(COP(=O)(O)O)c(C=O)c1O | 0.9% (active) |
| Cc1scc2c1N(C(=O)CN1CCN(C)CC1)c1ccccc1NC2=O | 1.4% (active) |
| Clc1ccccc1C(c1ccccc1)(c1ccccc1)n1ccnc1 | 10.5% (active) |
| N[C@@H](Cc1ccc(F)cc1)C(=O)O | 0.8% (active) |
| CN(C)CCOC(=O)COc1ccc(Cl)cc1 | -2.9% |
| Oc1cc2c(cc1O)CN(C(=S)NCCc1ccc(Cl)cc1)CCC2 | 25.5% (active) |
| O=c1[nH]c(=O)n([C@H]2C[C@H](O)[C@@H](CO)O2)cc1Br | 2.6% (active) |
| O=C(O)C1CCNCC1 | -2.2% |
| CCCNC(=O)NS(=O)(=O)c1ccc(Cl)cc1 | 0.2% (active) |
| COc1cc(CC(=O)O)ccc1O | 11% (active) |
| CCCCCN(CCCCC)C(=O)C(CCC(=O)O)NC(=O)c1ccc(Cl)c(Cl)c1 (centres undefined) | 3% (active) |
| CC(N)(C(=O)O)c1ccc(C(=O)O)cc1 (centres undefined) | -3.7% |
| Clc1ccc(Cn2c(CN3CCCC3)nc3ccccc32)cc1 | -0.7% |
| C=Cc1c(C)c2cc3[nH]c(cc4nc(cc5nc(cc1[nH]2)C(C)=C5CCC(=O)O)C(CCC(=O)O)=C4C)c(C)c3C=C | -1.1% |
| C[C@H](NC(CCc1ccccc1)C(=O)O)C(=O)N1CCC[C@H]1C(=O)O (some centres undefined) | -2.6% |
| O=C(O)[C@H]1NCCC[C@H]1C(=O)O | -0.4% |

| Structure (SMILES) | inhibition |
| --- | --- |
| OCCN(CCO)c1nc(N2CCCCC2)c2nc(N(CCO)CCO)nc(N3CCCCC3)c2n1 | 46.4% (active) |
| COc1ccc2[nH]cc(CCNC(C)=O)c2c1 | 5.6% (active) |
| COc1cc([C@@H]2c3cc4c(cc3[C@@H](O[C@@H]3O[C@@H]5CO[C@@H](C)O[C@H]5[C@H](O)[C@H]3O)[C@H]3COC(=O)[C@H]23)OCO4)cc(OC)c1O | 0% |
| Cn1c(=O)c2c(ncn2C)n(C)c1=O | -0.6% |
| O=c1ccc2c(OCCCCc3ccccc3)c3ccoc3cc2o1 | 2.3% (active) |
| O=c1cc(O)cc(/C=C/c2ccc(O)c(O)c2)o1 | 30.2% (active) |
| CCCCCCCCCCCCCCSCC(=O)O | -7.6% |
| Nc1ccc(-c2ccc3ccccc3n2)cc1 | 14.6% (active) |
| CC(C)C[C@H](NC(=O)[C@@H](O)[C@H](N)Cc1ccccc1)C(=O)O | 0.1% (active) |
| Cn1c(=O)c2[nH]c(-c3ccc(S(=O)(=O)O)cc3)nc2n(C)c1=O | -2.4% |
| O=c1[nH]cc(F)c(=O)[nH]1 | 0.8% (active) |
| NCCc1ccc(O)c(O)c1 | 8.1% (active) |
| CCc1cccc(N(C)C(N)=Nc2cccc3ccccc23)c1 | 8.7% (active) |
| CCC(=O)N1CCN(C(=O)c2ccccc2)CC1 | -5.7% |
| COCCCC/C(=N\OCCN)c1ccc(C(F)(F)F)cc1 | -2% |
| O=c1ccn([C@@H]2O[C@H](COP(=O)(O)OP(=O)(O)O)[C@@H](O)[C@H]2O)c(=O)[nH]1 | -4.1% |
| O=c1[nH]c(=S)[nH]c(-c2ccccc2)c1Cc1c(O)ccc2ccccc12 | 9% (active) |
| CN1C2CCC1CC(OC(=O)c1c[nH]c3ccccc13)C2 (centres undefined) | 2.4% (active) |
| CN1CCN(c2nc3cc(C(F)(F)F)ccc3n3cccc23)CC1 | 6.5% (active) |
| CN(C)CCC=C1c2ccccc2C=Cc2ccccc21 | 1% (active) |
| Cc1ccc2c(c1)C(N1CCN(C)CC1)=Nc1cccnc1N2 | 15.5% (active) |
| OCc1ccc(-c2nn(Cc3ccccc3)c3ccccc23)o1 | -2.6% |
| N#C/C(=C\c1ccc(O)c(O)c1)C(=O)NCCc1ccccc1 | 28.3% (active) |

| Structure (SMILES) | inhibition |
| --- | --- |
| Oc1ccc(C2CNCCc3c2cc(O)c(O)c3Cl)cc1 (centres undefined) | 30% (active) |
| N[C@@H](Cc1ccc(O)c(O)c1)C(=O)O | 9.8% (active) |
| Cc1nc2c(OCc3ccccc3)cccn2c1CC#N | -7.9% |
| CC1CC2C3CCC4=CC(=O)C=C[C@]4(C)[C@@]3(F)[C@@H](O)C[C@]2(C)[C@@]1(O)C(=O)CO (some centres undefined) | 2.3% (active) |
| COc1ccc(CN(CCN(C)C)c2ccccn2)cc1 | 1.5% (active) |
| NS(=O)(=O)c1cc2c(cc1Cl)NCNS2(=O)=O | -0.5% |
| NC(=O)OCC(COC(N)=O)c1ccccc1 | 1.7% (active) |
| NC(C(=O)N[C@@H]1C(=O)N2C(C(=O)O)=C(Cl)CS[C@H]12)c1ccccc1 (some centres undefined) | 0.4% (active) |
| CCCCc1oc2ccccc2c1C(=O)c1cc(I)c(OCCN(CC)CC)c(I)c1 | -1% |
| COc1nc(C)nc(Cl)c1NC1=NCCN1 | -8.3% |
| O=C1OC(=O)C2C3CCC(O3)C12 (centres undefined) | -1.3% |
| O=C(O)c1cc(=O)cc(C(=O)O)[nH]1 | -2% |
| NC1CONC1=O (centres undefined) | -3.5% |
| CC(=O)Oc1ccccc1C(=O)O | 0.3% (active) |
| CCN(c1nc(N)c(C(=O)N=C(N)N)nc1Cl)C(C)C | -3.8% |
| NC(N)=NC(N)=Nc1ccccc1 | -4.7% |
| CN(C)CCCC1(c2ccc(F)cc2)OCc2cc(C#N)ccc21 (centres undefined) | -4.9% |
| CCCCN1CCC(n2c(=O)[nH]c3ccccc32)CC1 | -1.6% |
| Nc1ncnc2c1ncn2[C@@H]1O[C@H](COP(=O)(O)CP(=O)(O)OP(=O)(O)O)[C@H](O)C1O (some centres undefined) | -6.5% |
| Cc1nn(-c2ccccc2)c(C)c1C=NN1CCN(Cc2ccccc2)CC1 | 5.8% (active) |
| COc1ccc([C@@H]2Sc3ccccc3N(CCN(C)C)C(=O)[C@@H]2OC(C)=O)cc1 | -0.6% |
| COc1cc2c(CCNC(C)=O)c[nH]c2cc1Cl | -1.4% |
| CN1CCN(CCCN2c3ccccc3Sc3ccc(Cl)cc32)CC1 | 46.5% (active) |
